Assay results as given in PubChem BioAssay AID1621 (Southern Research Specialized Biocontainment Screening …, 2009).
Out of some 290,000 compounds screened, about 60 (0.02%) were called active. About 1% were inconclusive and are not listed. How the calls were made is not given here. These entries were drawn from the full list. Results with a measured potency or affinity are listed apart.

Experiment: West Nile virus antiviral activity, cell-based, CPE readout (AID 1621)
Conditions: West Nile virus-infected cells, at 10 µM, stronger effect = higher value

CPE inhibition, inactive:
O=C(CCn1c(=S)[nH]c2ccccc2c1=O)N1CCCCC1 0%
O=C(N/N=C\c1ccc(S(=O)(=O)O)o1)c1ccc2c(c1)OCO2 -0.67%
CCN1CCN(CCNC(=O)c2ccc(/C=C3/Sc4ccccc4N(Cc4ccccc4C)C3=O)cc2)CC1 -0.85%
O=C(NCCN1CCOCC1)c1ccc(/C=C2\Sc3ccccc3N(Cc3ccccc3F)C2=O)cc1 2.03%
CC(NS(=O)(=O)c1ccc(Cl)cc1)C(c1cccs1)N1CCN(C)CC1 (stereo not given) -0.37%
CCCCOc1cccc(C(=O)Nc2ccc(S(=O)(=O)Nc3nnc(CC)s3)cc2)c1 -0.64%
COc1ccc(N=C2CC(C)(C)CC(=O)/C2=C(/O)c2ccccc2)cc1 -0.15%
COC(=O)c1scc(C)c1NC(=O)Nc1ccccc1 1.33%
O=C(NC1CCCC1)C(c1cccs1)N(CC1CCCO1)C(=O)Cc1cccs1 (stereo not given) -0.52%
Cc1cc(C)c(S(=O)(=O)n2c([N+](=O)[O-])cnc2C)c(C)c1 1.59%
CN1CCN(c2ccccc2NC(=O)c2sc3ccccc3c2Cl)CC1 -0.79%
CN1CCN(C(=O)c2ccccc2NC(=O)c2sc3ccccc3c2Cl)CC1 -1.33%
O=C(O)C1CCCN1C(=O)Nc1ccc(F)cc1 (stereo not given) -0.08%
COc1ccc(-c2nc3ccc(C(=O)NCCCN4CCOCC4)cc3nc2-c2ccc(OC)cc2)cc1 0.5%
CCN1CCN(CCNC(=O)c2ccc3nc(-c4cccc(C)c4)c(-c4cccc(C)c4)nc3c2)CC1 -1.29%
c1ccc(OCCCCn2cnc3ccccc32)cc1 -0.39%
O=C(c1ccco1)c1cn[nH]c1-c1ccc(Cl)cc1O 0.03%
CC(=O)NCC(=O)NC(C(=O)Nc1ccc2c(c1)OCCO2)c1ccc(C)cc1 (stereo not given) -0.73%
CN(C)S(=O)(=O)c1cccc(NC(=O)c2cncc(Br)c2)c1 0.06%
Cc1ccc(S(=O)(=O)N(C)C)cc1NC(=O)c1ccncc1 0.43%
C/C=C/c1ccc(OCCCNC(C)CC)c(OC)c1 (stereo not given) -0.34%
CC(/C=C/c1ccco1)=N\NC(=O)CNc1cccc(C)c1 -0.57%
CCCCOP(=O)(c1ccc(N(C)C)cc1)C(O)c1ccc(OC)cc1 (stereo not given) -0.79%
Cc1ccccc1NC1=CC(=O)CC(C)(C)C1 -0.82%
COc1cc(CNC(C)(C)CO)cc(Br)c1OCc1ccc(Cl)cc1Cl 15.4%
COc1cc(CNC(C)(C)CO)cc(Br)c1OCc1ccccc1 -0.18%
CC1C(O)=C(c2nc3ccccc3[nH]2)C(=N)N1c1ccccc1 (stereo not given) 1.12%
CC(O)CNc1ccc(-c2n[nH]c(=O)c3ccccc23)cc1[N+](=O)[O-] (stereo not given) -1.06%
CCCn1c(SCC(=O)N(CC)CC)nnc1-c1ccncc1 -0.86%
CC1CCN(CCCNC(=O)c2cc3c(Cl)nc4ccccc4c3s2)CC1 3.15%
O=C(NCCCN1CCCC1)c1cc2c(Cl)nc3ccccc3c2s1 0.85%
CNC(=O)OC(C)CNS(=O)(=O)c1ccc(C)cc1 (stereo not given) -0.03%
CCc1c(C(=O)Nc2ncn(Cc3cccc(C)c3)n2)csc1C -0.2%
COc1ccccc1C(=O)NCCC(=O)NCCc1ccccc1 0.26%
Cc1cc(C)cc(NC(=O)[C@H](Cc2c[nH]c3ccccc23)NC(=O)[C@@H]2Cc3ccccc3CN2)c1 -1.23%
Cc1ccc(NC(=O)[C@H](Cc2ccccc2)NC(=O)[C@@H]2Cc3ccccc3CN2)c(C)c1 -0.41%
CCOC(=O)c1ccc(NC(=S)N(CCCN2CCN(CC)CC2)Cc2ccco2)cc1 -0.57%
COc1cc2c(cc1OC)-c1cc(Nc3ccc(C(=O)O)cc3)nc(=O)n1CC2 -0.34%
CC(C(=O)Nc1cccc(S(=O)(=O)N2CCOCC2)c1)N1CCN(c2ccc(F)cc2)CC1 (stereo not given) -1.17%
CCOCC(=O)Nc1cccc(SC)c1 0.36%
CCN(CCN1CCCC1)C(=O)c1cc(COc2ccccc2SC)on1 -1.45%
O=C(COc1ccc(Cl)cc1)NC1=NN(c2ccccc2)C(=O)C1 -0.49%
CN(C)CCCNc1nc(N)c([N+](=O)[O-])c(NC2CCCCC2)n1 1.01%
Nc1nc(NCCO)nc(NC2CCCCC2)c1[N+](=O)[O-] 1.53%
CC(C)OC(=O)CC(=O)CSc1nc(-c2ccc(F)cc2)cc(-c2ccccc2)c1C#N -0.46%
O=S(=O)(CCSc1ccc(C(F)(F)F)cn1)c1ccc(Cl)cc1 -0.47%
CCCN(CCC)CCCNC(=S)Nc1ccc2nc(N3CCN(C)CC3)cc(C)c2c1 0.29%
CCCN(CCC)CCCNC(=S)Nc1ccc2nc(N3CCN(CC)CC3)cc(C)c2c1 3.38%
CCC(C)NC(=O)C1CCCN(S(=O)(=O)c2ccc(-n3cnnn3)cc2)C1 (stereo not given) 0.81%
Cc1ccc(S(=O)(=O)NNC(=O)Nc2cccc(F)c2)c(C)c1 0.14%
